Most compounds without a hit are left out; they make up all but 7.8% or so of the library.
Marburg entry inh: qHTS for inhibitors of binding or entry into cells for Marburg Virus | AID 540276, 2011 | Marburg virus pseudotyped entry inhibition, cell reporter | 1.8% of 300,000 active | Potency, µM (highest dose often 37.8 µM), most hits filed as inhibitors; calls by dose curve; tested in HEK293 cells
Lassa entry inh: qHTS for Inhibitors of binding or entry into cells for Lassa Virus. Lassa virus pseudotype entry inhibition, cell reporter. Potency, µM (titrated, usually from 37.9 µM), actives largely listed as inhibitors. 1.2% of 300,000 active. AID 540256, 2011; calls by dose curve; tested in HEK293 cells; further: nearly all actives have a fitted effect of over 50% in size
Vaccinia mCherry: qHTS for Stage-Specific Inhibitors of Vaccinia Orthopoxvirus: mCherry Reporter Primary qHTS | 0.63% of 310,000 active | AID 720579, 2013 | Vaccinia virus mCherry reporter infection, fluorescence | Potency, µM (series often up to 36.5 µM), hits mostly inhibitors; calls by dose curve; tested in A549 cells; further: nearly all actives have a fitted effect of over 35% in size
HCV inhibitor: qHTS Assay for Inhibitors of Hepatitis C Virus (HCV); Huh7.5.1 HCVcc-Cre infection, luciferase reporter, 44 h; Potency, µM (series often up to 41.8 µM), hits mostly inhibitors; 3.4% of 340,000 active; AID 651820, 2012
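Compounds are dispensed onto cells plated 4 h earlier at 1,000 per well, with HCVcc-Cre virus (about 0.5 moi) added next. Following 44 h of culture, luminescent signal is measured for 15 sec after 15 min with substrate at room temperature.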
HCMV antiviral: qHTS Assay for inhibitors of the human cytomegalovirus (HCMV). activity change, negative = inhibition, % at 57.5 µM. HFF cells, HCMV-luciferase reporter, 72 h; hits give low values. AID 1259415, 2018. 4.5% of 410,000 active; in the data active means activity change below about -60%; inconclusive means no clear call, values can overlap the other calls; inactive means above about -39%
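Cell-based, HFFs, 1000 cells/well, 16 h 37C; cpds in DMSO + HCMV-luc, MOI 1 PFU/cell; 72 h 37C; OneGlo luminescence after 5 min RT; norm. to buffer vs Salinomycin 10uM.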
Vaccinia Venus: qHTS for Stage-Specific Inhibitors of Vaccinia Orthopoxvirus: Venus Reporter Primary qHTS | Vaccinia virus Venus reporter expression, fluorescence | Potency, µM (top dose mostly 36.5 µM), most hits filed as inhibitors | 0.46% of 330,000 active; calls by dose curve; tested in A549 cells; further: nearly all actives have a fitted effect of over 30% in size
HCV inh confirm: qHTS Assay for Inhibitors of Hepatitis C Virus (HCV): Confirmation Assay for Cherry-picked Compounds | 78% of 640 active | AID 720575, 2013 | HCVcc-Cre infectious virus cell assay, luciferase, inhibition | shares compounds with HCV inhibitor | Potency, µM (series often up to 41.8 µM), usual class: inhibitors; further: nearly all actives have a fitted effect of over 80% in size
HCV cytotox: qHTS Assay for Inhibitors of Hepatitis C Virus (HCV): Cytotoxicity Counterscreen for Cherry-picked Compounds; Potency, µM (doses to about 41.8 µM), usual class: inhibitors; AID 720576, 2013; 22% of 640 active; shares compounds with HCV inhibitor; HCV host cell line cytotoxicity counterscreen;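 further: 44 h compound exposure; nearly all actives have a fitted effect of over 55% in size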
Of the large screens only hits and unclear results are named; the others gave an inactive call (follow-up assays come after a bar, where shown). Unless noted, the call rests on the fitted dose curve; in most records, active means well fitted curve in the direction sought with a large enough effect; inconclusive means small, poorly fitted or top-dose-only effect, or another doubt; inactive means no such curve, though single readings can be large; an effect the other way counts as inactive or inconclusive.

COc1cc(C(=O)Nc2cccc(NC(=O)c3cccs3)c2)cc(OC)c1OC	HCV inhibitor inconclusive (no result: Marburg entry inh, Lassa entry inh, Vaccinia mCherry, Vaccinia Venus) | HCV inh confirm 12.5µM | HCV cytotox inactive
CCc1c(C)nc2ncnn2c1NCCc1ccc(Cl)cc1	Marburg entry inh inconclusive, Lassa entry inh inconclusive, HCV inhibitor inconclusive, HCMV antiviral inconclusive | HCV inh confirm 7.05µM | HCV cytotox inconclusive
COc1ccc(CNC(=O)Cn2c(=O)oc3cc(S(=O)(=O)N4CCCC4)ccc32)cc1	Marburg entry inh inconclusive, Lassa entry inh inconclusive
C=C(C)COc1ccc(-c2nc(N)ncc2Oc2ccccc2OCC)c(O)c1	Marburg entry inh inconclusive, Lassa entry inh inconclusive, HCV inhibitor 4.47µM, Vaccinia Venus inconclusive (no result: Vaccinia mCherry) | HCV inh confirm 25µM | HCV cytotox inactive
Cc1nc2nc(NC(=O)c3ccc(Cl)cc3)[nH]n2c(=O)c1Cc1ccccc1	none (no result: HCV inhibitor)
COc1ccc2nc(Nc3nc(CSc4nnc(C)s4)cc(=O)[nH]3)nc(C)c2c1	none (no result: Vaccinia mCherry, HCMV antiviral, Vaccinia Venus)
O=C(Nc1ccc(/C=C/c2nc3ccccc3o2)cc1)c1c(F)cccc1F	Marburg entry inh inconclusive, Lassa entry inh inconclusive, HCV inhibitor 5.62µM, Vaccinia Venus inconclusive (no result: Vaccinia mCherry) | HCV inh confirm 4.45µM | HCV cytotox inactive
Cc1ccc(-c2ccc(=O)n(CC(=O)NCCc3ccc(Cl)cc3)n2)cc1	none (no result: Marburg entry inh, HCV inhibitor)
Cc1ccc(C(=O)NCc2ccncc2)cc1S(=O)(=O)Nc1cccc(C)c1C	HCV inhibitor inconclusive (no result: Marburg entry inh, Lassa entry inh, Vaccinia mCherry, Vaccinia Venus)
C/C(CC1CC2=C(CC1(C)C)C(C)(C)CCC2)=N\NC(N)=S (stereo not drawn)	Marburg entry inh inconclusive, Lassa entry inh inconclusive, HCV inhibitor 5.62µM, HCMV antiviral -65.0, Vaccinia Venus inconclusive | HCV inh confirm 14.1µM | HCV cytotox inconclusive
COc1ccc(/C=C2/SC(=S)N(CCC(=O)O)C2=O)cc1	none (no result: HCV inhibitor)
CCCC(=O)NNc1c2ccccc2nc2ccccc12	HCV inhibitor 1.41µM | HCV inh confirm 0.56µM | HCV cytotox 0.499µM
O=C(COc1ccccc1)NNc1c2ccccc2nc2ccccc12	Marburg entry inh 11.2µM, Lassa entry inh inconclusive, HCV inhibitor 1µM, HCMV antiviral -92.3, Vaccinia Venus inconclusive (no result: Vaccinia mCherry) | HCV inh confirm 1.58µM | HCV cytotox inactive
O=C(NC1CCCCCCC1)c1ccco1	Marburg entry inh inconclusive (no result: Vaccinia mCherry, Vaccinia Venus)
COc1ccccc1NC(=O)C1=C(C)Nc2c(C(=O)Nc3ccc(F)cc3)cnn2C1c1cccc([N+](=O)[O-])c1 (stereo not drawn)	none (no result: Marburg entry inh, HCV inhibitor)

Assay outcomes deposited in PubChem by National Center for Advancing Translational Sciences (NCATS).
